Laboratory results: the supplement of paper PMC6555819

Columns and labels:
Test in all cases: PBM binding z-score (relative to random genomic background probes); higher = stronger binding; sequences stand for … in GC…GCGATTGACAGCGTAGAATGAAGG
[1] = system: FXR:RXRa (NR concentration 270 nM, RXRa partner concentration 90 nM)
Summary of the method: (§1)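 Regression normalization was applied to scanned fluorescence from custom Agilent 4×180K protein-binding microarrays. Before scanning, arrays were incubated 1 h with ligand-free nuclear receptor dimers, and binding was detected with antibodies against each partner (one per run). Binding z-scores use the random background probes as reference.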

[2] = system: LXRa:RXRa (NR concentration 270 nM, RXRa partner concentration 90 nM)
Summary of the method: as §1

[3] = system: LXRa homodimer (NR concentration 270 nM)
Summary of the method: as §1

[4] = system: LXRb:RXRa (NR concentration 270 nM, RXRa partner concentration 90 nM)
Summary of the method: as §1

[5] = system: LXRb homodimer (NR concentration 270 nM)
Summary of the method: as §1

[6] = system: PPARa:RXRa (NR concentration 270 nM, RXRa partner concentration 90 nM)
Summary of the method: as §1

[7] = system: PPARg:RXRa (NR concentration 180 nM, RXRa partner concentration 90 nM)
Summary of the method: as §1

[8] = system: PPARg:RXRa 270nM:90nM, anti-RXR (NR concentration 270 nM, RXRa partner concentration 90 nM)
Summary of the method: as §1

[9] = system: PPARg:RXRa 30nM:10nM, anti-RXR (NR concentration 30 nM, RXRa partner concentration 10 nM)
Summary of the method: as §1

[10] = system: PPARg:RXRa 90nM:30nM, anti-RXR (NR concentration 90 nM, RXRa partner concentration 30 nM)
Summary of the method: as §1

[11] = system: PPARg:RXRa DBDmut IVT, anti-RXR (DBD mutation: RXRa K156A/R161A, NR concentration 270 nM, RXRa partner concentration 90 nM)
Summary of the method: as §1

[12] = system: PPARg:RXRa IVT, anti-PPARg (NR concentration 270 nM, RXRa partner concentration 90 nM)
Summary of the method: as §1

[13] = system: PPARg DBDmut:RXRa IVT, anti-PPARg (DBD mutation: PPARg1 K132A/R137A, NR concentration 270 nM, RXRa partner concentration 90 nM)
Summary of the method: as §1

[14] = system: PPARg DBDmut IVT, anti-PPARg (DBD mutation: PPARg1 K132A/R137A, NR concentration 270 nM)
Summary of the method: as §1

[15] = system: PPARg homodimer (NR concentration 180 nM)
Summary of the method: as §1

[16] = system: PXR:RXRa (NR concentration 270 nM, RXRa partner concentration 90 nM)
Summary of the method: as §1

[17] = system: PXR homodimer (NR concentration 270 nM)
Summary of the method: as §1

[18] = system: RARa:RXR (NR concentration 270 nM, RXRa partner concentration 90 nM)
Summary of the method: as §1

[19] = system: RARa homodimer (NR concentration 270 nM)
Summary of the method: as §1

[20] = system: RARb:RXRa (NR concentration 270 nM, RXRa partner concentration 90 nM)
Summary of the method: as §1

Row | Sequence | PBM binding z-score [1] | PBM binding z-score [2] | PBM binding z-score [3] | PBM binding z-score [4] | PBM binding z-score [5] | PBM binding z-score [6] | PBM binding z-score [7] | PBM binding z-score [8] | PBM binding z-score [9] | PBM binding z-score [10] | PBM binding z-score [11] | PBM binding z-score [12] | PBM binding z-score [13] | PBM binding z-score [14] | PBM binding z-score [15] | PBM binding z-score [16] | PBM binding z-score [17] | PBM binding z-score [18] | PBM binding z-score [19] | PBM binding z-score [20]
1 | CGTCCAAGGTCAGAGAGGACAGTGAATGCCGAGT | 4.64 | 3.42 | 0.241 | 2.28 | -0.021 | 3.85 | 2.24 | 2.75 | 0.355 | 1.59 | 2.32 | 2.3 | -0.223 | -1.03 | 2.09 | 3.22 | 4.69 | 2.69 | 0.425 | 4.64
2 | ACAGACAGGTGAGTGAAGGTAACTCACCTGGACG | 0.567 | 0.338 | -0.604 | -0.347 | -0.328 | 0.358 | 0.593 | 0.216 | 0.0231 | -0.144 | 0.281 | 1.01 | 0.307 | 0.131 | -0.03 | -0.17 | -0.14 | 0.495 | -0.345 | 0.553
3 | ACAGACGGGTGATGAAGGTAACTCAGGCTATCAT | -0.328 | -0.456 | -0.165 | -0.422 | -0.384 | -0.198 | 0.613 | -0.161 | 0.108 | -0.458 | -0.229 | 0.424 | 0.246 | -0.242 | -0.329 | -0.323 | -0.116 | -0.078 | -0.0586 | -0.204
4 | TCATATAGGTAAAGGTGAACGTCGAACGATATGA | 1.01 | 1.27 | -0.125 | 1.25 | -0.0636 | 3.18 | 4.94 | 4.76 | 4.7 | 5.08 | 3.97 | 4.38 | 1.68 | 1.19 | 1.37 | 0.966 | 0.23 | 1.74 | 0.665 | 2.09
5 | TCATATAGGTAAACAGGTAAAAGTCCGTAAGTTA | 1.11 | 1.14 | 0.519 | 0.863 | 0.214 | 1.98 | 2.49 | 3.29 | 4.26 | 3.85 | 4.45 | 3.81 | 1.35 | 1.75 | 0.996 | 0.894 | 0.723 | 1.14 | 1.5 | 0.628
6 | TCGAGTAGGTTAGGGGCAGTCAGAATGGCGTCGA | 0.232 | 0.211 | -0.0968 | 0.86 | -0.416 | 1.11 | 0.492 | 1.58 | 0.558 | 1.36 | 2 | 1.49 | -0.663 | -0.988 | 0.763 | 0.184 | 0.227 | 0.265 | -0.345 | 1.08
7 | ATCGAAAGCTCGTGAGGTGAGTATACAGAAAGGC | -0.207 | -0.537 | -0.718 | -0.546 | -0.682 | -0.128 | 0.416 | 0.00274 | 0.112 | -0.368 | -0.799 | 0.0817 | 0.275 | 0.0739 | -0.405 | -0.403 | -0.674 | -0.104 | -0.351 | 0.0466
